Source: PubChem (several laboratories)
Neddyl block: cullin neddylation inhibition | P61081+Q13564 | TR-FRET cullin neddylation, biochemical | calls only at 25 µM | 360,000 tested, 0.58% active | AID 651699; in the data active = inhibition above about 36%
UBC13 inh: human UBC13 polyubiquitination inhibition. P61088. UBC13 polyubiquitin chain formation, TR-FRET. inhibition, % at 20 µM. 330,000 tested, 0.47% active; in the data active = inhibition above about 45%, passing the limit was not always enough
Target sequence (P61088 whole entry, looked up): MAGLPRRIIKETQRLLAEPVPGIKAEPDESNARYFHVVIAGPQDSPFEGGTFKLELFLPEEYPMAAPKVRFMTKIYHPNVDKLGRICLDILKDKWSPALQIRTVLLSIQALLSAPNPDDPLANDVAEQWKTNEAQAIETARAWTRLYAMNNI
MBD2 inh: inhibitors of human MBD2 binding to methylated oligonucleotide; 370,000 tested, 0.31% active; AID 686964; TR-FRET; Q9UBB5; inhibition, % at 4.4 µM; in the data active = inhibition above about 13%
Target sequence (Q9UBB5 whole entry, looked up): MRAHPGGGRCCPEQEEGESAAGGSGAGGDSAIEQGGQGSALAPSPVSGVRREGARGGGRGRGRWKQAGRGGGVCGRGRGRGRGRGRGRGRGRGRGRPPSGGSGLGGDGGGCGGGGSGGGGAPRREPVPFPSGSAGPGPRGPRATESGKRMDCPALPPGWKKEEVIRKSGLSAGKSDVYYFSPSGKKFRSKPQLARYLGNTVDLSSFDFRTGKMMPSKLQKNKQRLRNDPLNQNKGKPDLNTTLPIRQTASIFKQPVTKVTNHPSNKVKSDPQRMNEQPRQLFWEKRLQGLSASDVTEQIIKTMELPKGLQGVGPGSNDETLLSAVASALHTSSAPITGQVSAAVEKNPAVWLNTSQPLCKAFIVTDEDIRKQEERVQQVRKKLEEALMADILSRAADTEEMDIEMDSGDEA
UHRF1 MBD2 ctr: UHRF1 methyl-DNA binding inhibition | Q96T88 | UHRF1 binding to methylated oligo, TR-FRET | inhibition, % at 4.4 µM | 370,000 tested, 0.75% active | AID 687016; in the data active = inhibition above about 21%;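 note: UHRF1 SRA domain binding a hemimethylated CpG hairpin DNA probe; 0% = median of test compound wells and 100% = reference inhibitor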
Neddyl conf: confirmation of human cullin neddylation inhibitors. shares compounds with Neddyl block. TR-FRET cullin neddylation biochemical assay. calls only at 25 µM. 1,800 tested, 13% active. AID 652217; in the data active = inhibition above about 40%;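 note: neddylation substrate is the cullin 1 ring ligase complex with SKP2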
* hit, by the source's call; i = inactive; · = not tested or not shown; + = active, no number. Hits are enriched below; roughly 1.8% of the tested compounds scored in any of these assays.

SMILES	Neddyl block	UBC13 inh	MBD2 inh	UHRF1 MBD2 ctr	Neddyl conf
CCN(CC)CCCNC(=O)c1cc2c(=O)n(C)c3ccccc3c2n1C	+	35.9	1.7	3.5	i
CCCc1cc(-n2cnc3ccccc32)n2c(nc3ccccc32)c1C#N	+	1.4	-0.1	-0.5	i
O=C1c2ccc(-c3ccc4c(c3)C(=O)N(CCCO)C4=O)cc2C(=O)N1CCCO	+	3.8	-1.1	0.3	i
CNC(=O)c1csc(-c2cccs2)n1	i	-14.2	2.3	-0.9	·
O=C(O)c1ccc2c(=O)n3c(nc2c1)/C(=C/c1ccc(C(F)(F)F)cc1)CC3	+	-6.9	2.4	-1.1	+
CCN(CC)CCNC(=O)c1nn(-c2ccc(C)cc2)c(=O)c2c1c1ccccc1n2C	+	-5.3	0.7	5.2	i
COCCn1c(=O)[nH]c2cc(C(=O)OC)ccc2c1=O	+	14.5	-1.3	1.4	i
C[C@]12c3[nH]c4cc(-c5ccco5)ccc4c3CCN1C(=O)[C@@H](CC(=O)NCCN1CCOCC1)C[C@@H]2C(=O)N1CCCCC1	·	·	-2.1	-1.8	·
CCN(CC)S(=O)(=O)c1cccc(-c2nn(-c3ccccc3)cc2/C=C(\C#N)C(=O)NCc2ccco2)c1	+	-15.3	-1.2	0.9	i
CCCc1c(O)c2ccccc2[nH]c1=O	+	11.0	-0.5	0.4	i
Cc1ccc(C(=O)Nc2nc(-c3cc(Cl)sc3Cl)cs2)cc1	i	-15.0	7.6	23.1*	·
Cc1ccc(C(=O)OCC(=O)N2C(C)CCCC2C)s1 (centres undefined)	i	-15.8	-2.1	0.1	·
COc1cc2c(cc1NC(=O)/C=C/c1cc(OC)c(OC)c(OC)c1)oc1ccccc12	+	-1.6	3.1	-2.4	i
Cc1ccc(C(=O)Nc2nc(-c3ccccn3)cs2)o1	i	-23.5	0.1	-3.5	·
CC(C)NC(=O)N(C)C[C@H]1Oc2ccc(NS(=O)(=O)c3ccccc3)cc2C(=O)N([C@H](C)CO)C[C@H]1C	i	18.0	1.8	-1.8	·
CCn1nc(NC(=O)C(C)C)c2cc3ccc(C)cc3nc21	+	-6.3	1.9	2.6	i
CC(Oc1ccc(Cl)cc1)C(=O)Nc1ccccc1N1CCOCC1 (centres undefined)	i	20.9	4.2	-2.4	·
COc1ccc(Oc2cccc(Cl)c2CNC(=O)CC(C)(C)CC(=O)O)cc1	i	1.3	-0.1	-0.1	·
Cc1cc(C)n2c3c(c(C#N)c2n1)CCCC3	+	4.8	-2.7	5.2	i
COc1cc(/C=N\NC(=O)c2ccc(-c3ccccc3)cc2)cc(Br)c1O	+	-14.3	1.2	3.1	i
CCn1cc(C(=O)O)c(=O)c2cc(F)c(N3CCN(C(=S)NC(=O)c4ccc(OC)cc4)CC3)cc21	+	1.9	-6.6	-2.1	i
O=C(CN1CCN(S(=O)(=O)N2CCCCC2)CC1)Nc1cc(Cl)ccc1Cl	i	7.5	-2.0	1.1	·
Cc1c(NC(=O)/C(C#N)=C/c2ccc(-c3ccc(Cl)cc3)o2)c(=O)n(-c2ccccc2)n1C	i	0.8	7.5	21.7*	·
Cc1cc(F)ccc1S(=O)(=O)Nc1ccccc1C(=O)NC1CCN(Cc2ccccc2)CC1	+	5.4	2.6	4.5	+
Cc1onc(-c2ccccc2Cl)c1C(=O)Nc1cccc(S(=O)(=O)NC2=NCCC2)c1	i	-5.0	-1.8	0.8	·
SMILES	Neddyl block	UBC13 inh	MBD2 inh	UHRF1 MBD2 ctr	Neddyl conf
CCN(CC)C(=O)CSc1ncccc1-c1nc2ccccc2[nH]1	+	-2.3	-0.8	3.1	i
COc1ccc(CNC(=O)C(C)OC(=O)CO/N=C(\C)c2ccc3c(c2)OCO3)cc1 (centres undefined)	i	1.0	0.1	0.1	·
Cc1ccc(SCC(=O)OCC(=O)N(CCC#N)c2ccccc2)cc1C	i	-0.4	8.3	-0.9	·
COc1ccc(CN(C)C(=O)[C@H]2O[C@@H](n3ccc(N)nc3=O)[C@H](O)[C@@H]2O)cc1OC	i	·	0.1	0.3	·
CCO[C@H]1c2c(ccc3ccc(=O)oc23)OC(C)(C)[C@H]1O	+	18.1	3.0	2.7	i
O=S(=O)(c1ccc(Cl)cc1)N1c2ccccc2Oc2nc3ccccc3nc21	+	-4.3	-4.5	-0.3	i
C/C(=C\C(=S)Nc1ccccc1)Nc1cccc2ccccc12	+	-34.4	-4.4	-8.7	·
O=C(CC[C@H]1O[C@@H](n2cnc3c(NC(=O)c4ccccc4)ncnc32)[C@H](O)[C@@H]1O)NCC(c1ccccc1)c1ccccc1	i	·	1.4	0.0	·
CCN(CC)S(=O)(=O)c1ccc2c3c(cccc13)C(=O)N2	+	-1.9	-14.9	-6.2	·
CN1CCc2c1nc1ccccc1c2NC(=O)CN1CCCC1	+	-5.9	9.7	1.2	i
Cc1cccc(C)c1OCC(=O)N/N=C/c1cc2c(cc1[N+](=O)[O-])OCO2	i	-11.3	5.2	-0.1	·
CC1(C(=O)NS(=O)(=O)c2cccc(Cl)c2)CCN1C(=O)CCc1cccs1 (centres undefined)	i	·	1.9	2.9	·
C[C@H](NC(=O)c1ccccc1F)C(=O)N1CCC2(CC1)NCCc1[nH]cnc12	i	5.7	0.0	-1.4	·
Cc1ccc(S(=O)(=O)N2CCCCC2)cc1C(=O)Nc1ccc(N2CCOCC2)cc1	i	-2.6	-2.2	2.5	·
Nc1c(C(=O)N/N=C/c2cccnc2)oc2nc(-c3ccccc3)cc(-c3ccco3)c12	+	1.7	-6.9	-4.9	i
COC(=O)c1cc(COc2ccc3ccc(=O)oc3c2)c(C)o1	+	7.2	-1.4	4.2	+
Nc1c(C(=O)Nc2ccc(Br)cc2)sc2nc(-c3ccco3)ccc12	·	28.1	-1.1	-4.2	·
CCCCN(CC)CCNC(=O)c1cn(CCOC)c(=O)c2c1c1ccccc1n2C	i	8.2	1.3	-2.5	·
COc1ccc(NC(=O)CN2CCN(c3ccccc3Cl)CC2)cc1	i	-2.0	-3.3	-2.4	·
CCN1CCN(c2ccc(N3CCN(C(=O)c4ccc(Br)o4)CC3)nn2)CC1	+	10.7	-1.9	1.8	·
CC(=O)O/N=C(/c1nonc1N)N1CCN(c2ccc([N+](=O)[O-])cc2Cl)CC1	i	-7.8	1.3	-2.0	·
CC1c2cccn2CCN1S(=O)(=O)c1ccc(F)cc1 (centres undefined)	i	6.1	6.1	29.7*	·
CC(=O)c1ccc(-c2ccc(C(=O)Nc3nc(-c4ccccn4)cs3)o2)cc1	+	-32.1	0.1	-2.8	·
Cc1ccc2nc3c(cc(C(=O)NCc4ccco4)c(=N)n3Cc3ccco3)c(=O)n2c1	+	10.1	-3.2	-14.5	i
CC1CCCCC1NC(=O)COC(=O)c1ccc2ccccc2n1 (centres undefined)	i	-6.7	7.1	3.9	·
O=C(Nc1cccc(Cl)c1)c1ccc(OC(=S)N2CCOCC2)cc1	i	-6.7	4.1	0.4	·
Cc1ccc2nc3ccc(N4CCN(C)CC4)nn3c(=O)c2c1	·	9.7	-6.2	2.5	·
COC(=O)c1sccc1NC(=O)/C=C/c1ccc(Cl)cc1Cl	+	1.1	3.4	6.7	i
O=C1CCC(C(=O)N2CCCC(C(=O)c3ccc4c5c(cccc35)CC4)C2)=NN1 (centres undefined)	+	-0.9	-4.1	-3.4	+
O=C(OCC(=O)N1CCOCC1)c1cc(=O)[nH]c2ccccc12	i	16.0	0.8	-0.5	·
